Pf growth 48h – P. falciparum growth inhibition at 48 hours (one generation) | P. falciparum luciferase growth in erythrocytes, 48 h | Potency, µM (series often up to 28.7 µM), for inactives: at the highest dose activity change, negative = inhibition, hits mostly inhibitors | 310,000 tested, 5.9% active | AID 504832; also: potency is read from the fitted curve at half-maximal effect; % is scaled to controls: 0 for no effect and ±100 for the full control effect
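Luminescence readout; reporter = integrated firefly luciferase in P. falciparum. RBC culture at 2% hematocrit, 0.1% parasitemia final, 37 C/5% CO2; decreased signal taken as growth inhibition.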
AMA1 RON2 block – inhibitors of Plasmodium falciparum AMA1-RON2 interaction; AlphaScreen AMA1-biotinylated RON2 peptide binding; AID 720542; Potency, µM (highest dose often 58.2 µM), inactives show top-dose activity change, negative = inhibition, usual class: inhibitors; 360,000 tested, 0.2% active;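 also: potency is read from the fitted curve at half-maximal effect; 0% = vehicle wells and -100% = peptide control; nearly all actives have a fitted effect of over 45% in size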
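AMA1 (3D7) with his tag at 25 nM final met compounds first, then biotinylated RON2 peptide at 25 nM; detection used donor plus acceptor beads, 10 µg/mL apiece, read by AlphaScreen after 30 min at room temperature.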
Shiga inhibitor – blocks Shiga toxin action in Vero cells; Vero cells, Shiga toxin protein synthesis inhibition reporter; inhibition, % at 38.7 µM; 290,000 tested, 9.2% active; AID 2315; in the data active = inhibition mostly above about 28%, no sharp cut-off; inactive = mostly below about 43%; also: 0% is about no effect
CHX counter – counter-screen hit for Shiga toxin inhibitors, cycloheximide; cell reporter, cycloheximide protein synthesis inhibition counterscreen; max response, %; 300,000 tested, 12% active; AID 2314; in the data active = max response mostly above about 13%, no sharp cut-off; inactive = mostly below about 14%; also: read at 38.3 µM for the half of the compounds with a filed dose; 0% is about no effect
HCV inhibitor – HCV inhibition; Huh7.5.1 HCVcc-Cre infection, luciferase reporter, 44 h; Potency, µM (doses to about 41.8 µM), for inactives: at the top dose activity change, negative = inhibition, usual class: inhibitors; 340,000 tested, 3.4% active; also: potency is read from the fitted curve at half-maximal effect; % is scaled to controls: 0 for no effect and ±100 for the full control effect
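Antiviral activity was scored by luciferase reporter output from cells infected with HCVcc-Cre (~0.5 moi) in presence of compound, 44 h infection period, cells seeded 1,000/well 4 h prior.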
Pf growth 96h – P. falciparum growth inhibition at 96 hours. P. falciparum luciferase reporter growth, 96 h. Potency, µM (highest dose often 28.7 µM), for the others: at the top dose activity change, negative = inhibition, most hits filed as inhibitors. 320,000 tested, 6.9% active; also: potency is read from the fitted curve at half-maximal effect; % is scaled to controls: 0 for no effect and ±100 for the full control effect
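Plates of compound plus infected erythrocytes (2% hematocrit, 0.05% parasitemia final) incubate 96 hours, 37 C, 5% CO2. Detection reagent added; reduced luminescence from the parasites' luciferase reporter flags inhibition.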
* = called active by the depositor; ? = inconclusive; . = no result given. In the library only some 21% were active in any assay of this set; here they are far more common. Unless noted, calls follow the shape of the dose curve; as a rule, active = well fitted curve in the direction sought with a large enough effect; inconclusive = small, poorly fitted or top-dose-only effect, or another doubt; inactive = no such curve, though single readings can be large; an effect the other way counts as inactive or inconclusive.

SMILES	Pf growth 48h	AMA1 RON2 block	Shiga inhibitor	CHX counter	HCV inhibitor	Pf growth 96h
COC(=O)c1sccc1NC(=S)N1C(C)CCCC1C (centres undefined)	?	1%	-7	9	?	40%
Cc1ccnc(NC(=O)CCC(=O)N(CC(=O)NC2CCCCC2)C2CCCC2)c1	-10%	-6%	-17	-2	7%	-16%
Cc1ccccc1NC(=O)Cc1nc(COC(=O)c2ccc([N+](=O)[O-])cc2)cs1	18%	19%	.	.	-14%	26%
O=C1CCC(=O)N1CCSC(=S)N1CCOCC1	26%	-5%	41*	8	-1%	33%
CC(C)(C)c1cc(CCC(=O)NN)cc(C(C)(C)C)c1O	?	23%	-19	12	4%	0%
Cc1ccc(C(=O)NC(=S)N2CCN(C)CC2)cc1	30%	-6%	88*	21*	7%	.
Nc1nc2ccccc2n1CCOc1ccc(Br)cc1	?	-2%	-1	-3	?	5%
NC(=O)CCN1CCN(CCOC2Cc3cc(Cl)ccc3Sc3ccccc32)CC1 (centres undefined)	?	-6%	-4	-1	11µM*	?
COc1ccc(CNC(=O)C2CCN(c3nccs3)CC2)cc1	3%	3%	-5	-7	8%	.
C/C(=N\Nc1nc(-c2ccccc2O)nc2ccccc12)c1ccccc1	0.52µM*	19%	23	2	-4%	?
Cc1cc(N2CCCC(C(=O)Nc3cccc4ccccc34)C2)n2ncnc2n1 (centres undefined)	?	0%	26	2	?	2%
Cc1cc2oc(=O)cc(CN3CCCCC3C)c2cc1C (centres undefined)	10µM*	1%	1	-1	-19%	9.3µM*
Cc1ccc(NC(=O)C2CCN(S(=O)(=O)c3ccc(F)cc3)CC2)cc1	-29%	1%	-10	-1	?	.
CCN1CCN(CCCNC(=O)c2cc3cc4ccc(OC)cc4nc3o2)CC1	13µM*	10%	-22	-5	?	45%
Nc1ccc(-c2ccc(N)c([N+](=O)[O-])c2)cc1[N+](=O)[O-]	73%	-1%	36	8	?	336%
CCOC(=O)C1(Cc2ccccc2)CCCN(C(=O)C=C(C)C)C1 (centres undefined)	?	0%	86*	24*	33%	74%
Cc1c(C(=O)NC2CCOC2)oc2c(F)cccc12 (centres undefined)	45%	8%	114*	71*	-14%	?
COc1ccc(C(CNC(=O)c2cc(S(=O)(=O)N3CCCCC3)ccc2C)N2CCCC2)cc1 (centres undefined)	.	-3%	.	.	?	.
COc1ccc(N=Nc2cc(C)ccc2O)cc1	229%	?	82*	48*	?	364%
COc1ccc(N2C(=O)C3C(c4ccc(C(=O)O)cc4)NC(Cc4ccccc4)(C(=O)O)C3C2=O)c([N+](=O)[O-])c1 (centres undefined)	12%	8%	-16	6	4%	2.9µM*
CCCC[n+]1c2ccccc2cc2ccccc21	?	0%	-5	3	6.3µM*	0%
COc1ccc(CCN2C(=O)CC(Cc3ccccc3)C2=O)cc1OC (centres undefined)	-3%	-11%	-15	-2	11%	6%
Oc1cc(Br)ccc1C=Nc1ccc(N2CCCCC2)cc1	8.3µM*	-6%	34	10	4%	8.3µM*
Cc1csc(NC(=O)Nc2cccc(Cl)c2)n1	9%	-6%	86*	30*	-19%	.
CCN(CC)c1ccc(NC(=O)COC(=O)/C=C/c2nc3ccccc3s2)cc1	19%	?	66	14*	6%	16%
O=C(COC(=O)c1n[nH]c2ccccc12)c1cccc(Br)c1	10%	5%	31	18*	-24%	25%
Oc1ccc(Br)cc1/C=N/N1CCCCC1	95%	-4%	82*	52*	21%	148%
CCN(CC)c1ccc(C(=O)Nn2cnc3ccccc3c2=O)cc1	17%	-3%	76*	35*	-4%	-4%
